Inconclusive results are not listed. Activity calls are given as the source filed them. Rule for the calls, unless noted: active = hit-call score of the fitted dose curve at least 0.9, where 1 is the maximum; inactive = score below 0.9.
Key:
[1] = target: Retinoic acid receptor RXR-alpha (Homo sapiens) (UniProt P19793); experiment: ATG_RXRa_TRANS: Attagene TRANS-FACTORIAL HepG2 Assay for human Retinoid X Receptor alpha (RXRa) (AID 2283012; active = hit-call score of the fitted dose curve at least 0.9, where 1 is the maximum)
Summary of the method: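 HepG2 cells transiently transfected with GAL4-UAS reporter units and chimeric RXRa-Gal4 protein, treated 24 h. Reporter mRNA measured by RT-PCR, fluorescent labelling, HpaI digestion and capillary electrophoresis. Induction fitted against DMSO.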

[2] = target: human Thyroid Receptor alpha (THRa1), THRA (gene 7067) (UniProt P10827); experiment: ATG_THRa1_TRANS: Attagene TRANS-FACTORIAL HepG2 Assay for human Thyroid Receptor alpha (THRa1) (AID 2283014; active = hit-call score of the fitted dose curve at least 0.9, where 1 is the maximum)
Summary of the method: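 Measured here is mRNA from a GAL4-UAS reporter in transfected HepG2 cells carrying a Gal4-fused receptor, 24 h post-dose. DMSO served as negative control and baseline.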

[3] = read-out: E-selectin (Homo sapiens) (UniProt P16581); experiment: BSK_3C_Eselectin: BioMAP Diversity Plus: 3C Assay for Eselectin Biomarker Activity (AID 2283015); settings: primary human endothelial cells (HUVEC); actives raise or lower the signal
Summary of the method: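 Endpoint derived by bidirectional fitting against DMSO vehicle; signal is ELISA-detected E-selectin from primary HUVEC at 24 h post-dosing, with parallel SRB staining (0.1% SRB, 560 nm) flagging cytotoxicity.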

[4] = read-out: Interleukin-1 alpha (IL1a), IL1A (gene 3552); experiment: BSK_BE3C_IL1a: BioMAP Diversity Plus: BE3C Assay for Interleukin-1 alpha (IL1a) Biomarker Activity (AID 2283016); settings: primary human bronchial epithelial cells; actives raise or lower the signal
Summary of the method: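 Human primary bronchial epithelial cells, 24 h chemical exposure; IL-1a quantified by ELISA, fitted bidirectionally against DMSO. Cytotoxicity assessed in parallel by SRB total-protein staining at the time of measurement.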

[5] = read-out: Monocyte Chemoattractant Protein-1 (MCP1), CCL2 (gene 6347); experiment: BSK_3C_MCP1: BioMAP Diversity Plus: 3C Assay for Monocyte Chemoattractant Protein-1 (MCP1) Biomarker Activity (AID 2283017); settings: primary human endothelial cells (HUVEC); actives raise or lower the signal
Summary of the method: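 Using human vascular primary endothelium, researchers measured MCP-1 by ELISA 24 h after treatment, with DMSO serving as negative control for bidirectional fitting.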

[6] = read-out: Human Leukocyte Antigen - DR isotype (HLADR), HLA-DRA (gene 3122); experiment: BSK_3C_HLADR: BioMAP Diversity Plus: 3C Assay for Human Leukocyte Antigen - DR isotype (HLADR) Biomarker Activity (AID 2283019); settings: primary human endothelial cells (HUVEC); actives raise or lower the signal;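 note: ELISA of cell-surface HLA-DR on HUVEC 24 h after dosing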
Summary of the method: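 Compound added to primary HUVEC cultures, 24 h incubation, then HLA-DR determined by ELISA; endpoint derived by bidirectional fitting relative to DMSO negative control.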

[7] = read-out: Interleukin-8 (IL8), CXCL8 (gene 3576); experiment: BSK_3C_IL8: BioMAP Diversity Plus: 3C Assay for Interleukin-8 (IL8) Biomarker Activity (AID 2283020); settings: primary human endothelial cells (HUVEC); actives raise or lower the signal
Summary of the method: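 Primary human umbilical vein endothelial cells were dosed for 24 h. IL-8 was quantified by ELISA and fitted bidirectionally against DMSO. Cytotoxicity was assessed in parallel cultures by SRB staining at 560 nm.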

[8] = read-out: Monokine induced gamma interferon (MIG), CXCL9 (gene 4283); experiment: BSK_3C_MIG: BioMAP Diversity Plus: 3C Assay for Monokine induced gamma interferon (MIG) Biomarker Activity (AID 2283021); settings: primary human endothelial cells (HUVEC); actives raise or lower the signal
Summary of the method: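 HUVEC primary endothelial cultures dosed with chemical; MIG quantified by ELISA at 24 h. Data fitted bidirectionally against DMSO control, with parallel SRB total-protein staining for cytotoxicity.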

[9] = BSK_3C_SRB: Viability Assessment in the BioMAP Diversity Plus: 3C Assay (AID 2283023); settings: primary human endothelial cells (HUVEC);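 note: cells read 24 h after compound dosing; fitted both ways against DMSO so a hit may be signal rise or drop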
Summary of the method: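 Overt cytotoxicity is gauged in parallel confluent HUVEC cultures by SRB total-protein staining at the time of biomarker measurement, 24 h after dosing. Gain or loss of signal is fitted versus DMSO.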

[10] = read-out: Matrix Metallopeptidase 1 (MMP1), MMP1 (gene 4312); experiment: BSK_BE3C_MMP1: BioMAP Diversity Plus: BE3C Assay for Matrix Metallopeptidase 1 (MMP1) Biomarker Activity (AID 2283024); settings: primary human bronchial epithelial cells; actives raise or lower the signal
Summary of the method: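 Human primary bronchial epithelial cells (BE3C system) dosed for 24 h; MMP-1 quantified by ELISA. Bidirectional fit against DMSO; cytotoxicity tracked in parallel cultures by SRB total-protein staining.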

[11] = BSK_3C_Vis: BioMAP Diversity Plus: 3C Assay for Morphology Visualization (AID 2283025); settings: primary human endothelial cells (HUVEC);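 note: fitted both ways so gain or loss versus DMSO counts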
Summary of the method: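 Human umbilical vein endothelial cell morphology was inspected by light microscopy 24 h after chemical dosing; scored bidirectionally relative to DMSO.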

[12] = read-out: Pselectin, SELP (gene 6403); experiment: BSK_4H_Pselectin: BioMAP Diversity Plus: 4H Assay for Pselectin Biomarker Activity (AID 2283026); settings: primary human endothelial cells (HUVEC); actives raise or lower the signal
Summary of the method: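 Primary human umbilical vein endothelial cells were treated 24 h, and cell-surface P-selectin was then quantified by ELISA. Bidirectional fit versus DMSO; cytotoxicity checked in parallel cultures by SRB total-protein staining.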

[13] = BSK_4H_SRB: Viability Assessment in the BioMAP Diversity Plus: 4H Assay (AID 2283027); settings: primary human endothelial cells (HUVEC);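 note: cells exposed to compound for 24 h before staining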
Summary of the method: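 Human umbilical vein endothelial cells were dosed with chemical and, after 24 h, fixed with 10% TCA, stained with 0.1% sulforhodamine B, and read at 560 nm to give total protein as a cytotoxicity measure. Bidirectional fitting relative to DMSO control.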

[14] = BSK_BE3C_SRB: Viability Assessment in the BioMAP Diversity Plus: BE3C Assay (AID 2283028); settings: primary human bronchial epithelial cells
Summary of the method: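 SRB total-protein staining (0.1%, after TCA fixation) of chemically dosed human bronchial epithelial primary cells at 24 h; DMSO serves as the negative control for bidirectional curve fitting.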

[15] = read-out: Thrombomodulin, THBD (gene 7056); experiment: BSK_3C_Thrombomodulin: BioMAP Diversity Plus: 3C Assay for Thrombomodulin Biomarker Activity (AID 2283029); settings: primary human endothelial cells (HUVEC); actives raise or lower the signal
Summary of the method: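 Human umbilical vein endothelial cells were exposed to chemicals for 24 h; cell-surface thrombomodulin quantified by ELISA, with bidirectional fitting against DMSO baseline.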

[16] = read-out: Monocyte Chemoattractant Protein-1 (MCP1), CCL2 (gene 6347); experiment: BSK_4H_MCP1: BioMAP Diversity Plus: 4H Assay for Monocyte Chemoattractant Protein-1 (MCP1) Biomarker Activity (AID 2283018); settings: primary human endothelial cells (HUVEC); actives raise or lower the signal
Summary of the method: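 Human umbilical vein endothelial cells (4H system) exposed to chemicals for 24 h in 96-well format. MCP-1 measured by ELISA; bidirectional fitting against DMSO, with SRB total-protein staining in parallel cultures for cytotoxicity.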

[17] = target: human Retinoid X Receptor beta (RXRb), RXRB (gene 6257) (UniProt P28702); experiment: ATG_RXRb_TRANS: Attagene TRANS-FACTORIAL HepG2 Assay for human Retinoid X Receptor beta (RXRb) (AID 2283013; active = hit-call score of the fitted dose curve at least 0.9, where 1 is the maximum)
Summary of the method: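 HepG2 cells were transiently transfected with multiplexed GAL4-UAS reporters and a chimeric RXRb-Gal4 construct, then exposed for 24 h. Reporter mRNA was quantified by RT-PCR, FAM labeling, HpaI digestion and capillary electrophoresis; gain of signal was scored against DMSO.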

[18] = target: human Vitamin D Receptor (VDR), VDR (gene 7421) (UniProt P11473); experiment: ATG_VDR_TRANS: Attagene TRANS-FACTORIAL HepG2 Assay for human Vitamin D Receptor (VDR) (AID 2283022; active = hit-call score of the fitted dose curve at least 0.9, where 1 is the maximum)
Summary of the method: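 Multiplexed TRANS reporter in HepG2; 24 h treatment; reporter mRNA by RT-PCR plus capillary electrophoresis; upregulation scored relative to DMSO.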

Measured: outcome

human Retinoid X Receptor beta (RXRb), RXRB (gene 6257), sequence (P28702 whole entry, looked up, the tested form may be a part): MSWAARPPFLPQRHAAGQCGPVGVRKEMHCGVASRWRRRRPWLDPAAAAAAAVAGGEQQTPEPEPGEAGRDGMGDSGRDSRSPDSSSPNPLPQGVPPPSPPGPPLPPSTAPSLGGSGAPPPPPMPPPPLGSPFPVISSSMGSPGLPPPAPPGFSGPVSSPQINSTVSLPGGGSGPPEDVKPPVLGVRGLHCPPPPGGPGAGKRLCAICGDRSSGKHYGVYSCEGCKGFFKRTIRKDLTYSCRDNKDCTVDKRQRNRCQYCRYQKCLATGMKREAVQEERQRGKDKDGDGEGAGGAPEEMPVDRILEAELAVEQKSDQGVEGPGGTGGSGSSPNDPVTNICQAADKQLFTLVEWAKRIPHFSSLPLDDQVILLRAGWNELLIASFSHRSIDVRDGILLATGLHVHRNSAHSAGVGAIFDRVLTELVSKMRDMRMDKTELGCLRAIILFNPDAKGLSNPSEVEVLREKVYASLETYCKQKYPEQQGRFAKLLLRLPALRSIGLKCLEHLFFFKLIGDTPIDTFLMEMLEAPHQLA
Retinoic acid receptor RXR-alpha (Homo sapiens), sequence (P19793 whole entry, looked up, the tested form may be a part): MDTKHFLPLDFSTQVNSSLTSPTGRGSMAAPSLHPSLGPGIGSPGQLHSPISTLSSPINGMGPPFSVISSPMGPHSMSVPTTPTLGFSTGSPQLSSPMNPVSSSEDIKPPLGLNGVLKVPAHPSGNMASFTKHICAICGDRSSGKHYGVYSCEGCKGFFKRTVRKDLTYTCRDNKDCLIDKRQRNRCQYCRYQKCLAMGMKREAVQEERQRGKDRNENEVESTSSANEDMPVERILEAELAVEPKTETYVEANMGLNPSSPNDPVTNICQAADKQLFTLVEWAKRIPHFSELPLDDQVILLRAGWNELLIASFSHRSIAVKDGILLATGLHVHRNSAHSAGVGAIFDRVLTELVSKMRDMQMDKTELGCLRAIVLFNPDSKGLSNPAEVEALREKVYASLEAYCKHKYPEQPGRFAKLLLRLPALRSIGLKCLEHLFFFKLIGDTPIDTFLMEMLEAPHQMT
E-selectin (Homo sapiens), sequence (P16581 whole entry, looked up): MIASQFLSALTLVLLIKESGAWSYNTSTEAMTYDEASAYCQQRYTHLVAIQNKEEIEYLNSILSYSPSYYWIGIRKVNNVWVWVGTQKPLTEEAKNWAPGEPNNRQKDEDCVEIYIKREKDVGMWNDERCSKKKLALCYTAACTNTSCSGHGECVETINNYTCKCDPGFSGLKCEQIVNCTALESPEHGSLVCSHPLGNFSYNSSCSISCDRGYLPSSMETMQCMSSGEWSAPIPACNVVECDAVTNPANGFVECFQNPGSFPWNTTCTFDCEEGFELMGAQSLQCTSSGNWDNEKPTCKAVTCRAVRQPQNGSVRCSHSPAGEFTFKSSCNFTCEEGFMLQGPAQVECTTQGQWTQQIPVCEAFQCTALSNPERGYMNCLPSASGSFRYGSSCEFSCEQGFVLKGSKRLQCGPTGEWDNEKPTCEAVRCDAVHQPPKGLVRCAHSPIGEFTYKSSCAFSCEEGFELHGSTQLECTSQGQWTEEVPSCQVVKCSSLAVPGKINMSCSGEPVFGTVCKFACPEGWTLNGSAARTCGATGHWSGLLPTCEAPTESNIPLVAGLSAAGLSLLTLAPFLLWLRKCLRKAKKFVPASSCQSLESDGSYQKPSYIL
human Vitamin D Receptor (VDR), VDR (gene 7421), sequence (P11473 whole entry, looked up): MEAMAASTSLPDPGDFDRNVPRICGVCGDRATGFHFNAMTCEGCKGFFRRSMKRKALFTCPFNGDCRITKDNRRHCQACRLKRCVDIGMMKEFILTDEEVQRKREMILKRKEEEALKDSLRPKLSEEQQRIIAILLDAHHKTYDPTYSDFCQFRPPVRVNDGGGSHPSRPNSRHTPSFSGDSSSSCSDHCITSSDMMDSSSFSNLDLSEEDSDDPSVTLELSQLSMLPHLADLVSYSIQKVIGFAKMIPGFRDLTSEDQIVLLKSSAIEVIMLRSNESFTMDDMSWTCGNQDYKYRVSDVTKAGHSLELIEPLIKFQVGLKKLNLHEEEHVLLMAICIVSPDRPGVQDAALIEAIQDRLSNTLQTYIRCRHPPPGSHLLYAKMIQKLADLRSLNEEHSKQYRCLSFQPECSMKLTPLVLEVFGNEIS
human Thyroid Receptor alpha (THRa1), THRA (gene 7067), sequence (P10827 whole entry, looked up, the tested form may be a part): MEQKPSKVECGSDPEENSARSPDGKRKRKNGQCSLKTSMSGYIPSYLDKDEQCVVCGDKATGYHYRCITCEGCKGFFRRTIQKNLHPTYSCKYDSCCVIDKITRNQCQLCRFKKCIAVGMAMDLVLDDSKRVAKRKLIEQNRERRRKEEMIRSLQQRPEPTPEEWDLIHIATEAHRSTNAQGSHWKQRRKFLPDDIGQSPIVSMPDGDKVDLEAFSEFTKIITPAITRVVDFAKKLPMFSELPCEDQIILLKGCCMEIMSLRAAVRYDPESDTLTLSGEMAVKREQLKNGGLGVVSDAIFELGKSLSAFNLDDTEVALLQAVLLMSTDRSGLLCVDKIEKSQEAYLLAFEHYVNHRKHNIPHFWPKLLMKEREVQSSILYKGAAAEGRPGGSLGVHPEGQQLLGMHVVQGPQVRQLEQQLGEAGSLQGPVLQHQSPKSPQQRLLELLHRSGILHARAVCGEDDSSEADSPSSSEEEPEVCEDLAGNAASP

CCCCc1ccccc1
not listed: [16] | [17] | [18]
inactive: all other assays above

CCOP(=S)(S)OCC
not listed: [1] | [2] | [17] | [18]
inactive: all other assays above

CC(Cc1ccc(OCC(=O)O)cc1)NCC(O)c1csc(C(F)(F)F)n1 (configuration not stated)
not listed: [1] | [2] | [9] | [16] | [18]
inactive: all other assays above

Cc1ccc([N+](=O)[O-])cc1C
not listed: [2] | [16]
inactive: all other assays above

ClC(Cl)(Cl)c1ccccc1
not listed: [2] | [16] | [17]
inactive: all other assays above

Oc1ccc(I)cc1
inactive: [1] | [2] | [18]

CC1(C)CN=C(NN=C(/C=C/c2ccc(C(F)(F)F)cc2)/C=C/c2ccc(C(F)(F)F)cc2)NC1
inactive: [1] | [2]

COP(=O)(CCC(=O)NCO)OC
not listed: [2] | [9] | [11] | [17] | [18]
inactive: all other assays above

O=C(O)C1C(C(=O)O)C2(Cl)C(Cl)=C(Cl)C1(Cl)C2(Cl)Cl (configuration not stated)
not listed: [1] | [17] | [18]
inactive: all other assays above

Nc1ccc([N+](=O)[O-])cc1Cl
not listed: [2] | [9]
inactive: all other assays above

Reference: PubChem BioAssay (EPA / NIEHS)
